{
  "source": "the supplement of paper PMC6555819",
  "data": [
    {"system": "VDR:RXRa (NR concentration 270 nM, RXRa partner concentration 90 nM)", "assay": "PBM binding z-score (relative to random genomic background probes); higher = stronger binding; sequences stand for … in GC…GCGATTGACAGCGTAGAATGAAGG", "protocol": "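Protein-binding microarray (Agilent 4x180K custom design, double-stranded 60-nt probes: 5' GC cap, 34-nt variable region, 24-nt constant primer region; full probe sequence given). Purified or IVT nuclear receptor:RXRα heterodimers (3:1 NR:RXRα, mostly 270:90 nM) or homodimers were incubated for 1 h in PBS with 2% milk and no ligand, then detected with Alexa488 antibodies. Fluorescence from o1-orientation probes (~5 replicates averaged) was converted to z-scores against 500 random hg19 background probes. Variable regions are seed direct-repeat (DR0–DR5) sites, all their single-nucleotide variants and half-site ablations.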", "values": [
      {"sequence": "TCGATTAGGTTACGGGGGCATTCAGGGATGAAGA", "PBM binding z-score": 4.31},
      {"sequence": "CTATGTAGGTTAAGGGGGTCATCCAGTTTGAAAG", "PBM binding z-score": 7.32},
      {"sequence": "CGAACTAGGTCAAAGGAGAGTGAAAGGCGACGTA", "PBM binding z-score": 0.961},
      {"sequence": "GATACGGGGTCAGCTAGAGGCCAGAGTATGGAAA", "PBM binding z-score": 5.72},
      {"sequence": "CTTTGTAGGTTAAGGGGGTCATTCAGTTTGAAAG", "PBM binding z-score": 7.48},
      {"sequence": "GCTGCTAGGTCGACTGATGGTCAGCTAAAGCTCG", "PBM binding z-score": -0.493},
      {"sequence": "TCTCGGAGGACACGAAAGGTGAGAGCTCGACATC", "PBM binding z-score": 0.263},
      {"sequence": "TAGCCTAGGTCCTTCAGGGGCCAGTATAGAAAGC", "PBM binding z-score": -0.708},
      {"sequence": "CATACAGGGTAAGCTAGGCCAGAGTAGGGACGGC", "PBM binding z-score": -0.528},
      {"sequence": "CTCGAAAGGTCGTGCTCAGGTGAGTATGCCAAAC", "PBM binding z-score": 3.25},
      {"sequence": "CCTACTGGGCCAAAGGCCATTGATTCCAATGCTC", "PBM binding z-score": -0.327},
      {"sequence": "CTATGTAGGTTAAGGGGGTCATTCAATTTGAAAG", "PBM binding z-score": 7.18},
      {"sequence": "CTATGTAGGTTAAGGGCGTCATTCAGTTTGAAAG", "PBM binding z-score": 0.981},
      {"sequence": "CGAACTAGGTCACCCGGACAGTGAAGAGGTTGGA", "PBM binding z-score": 2.69},
      {"sequence": "CCTTACGGGTCAAGGTTATCGCACGGGTGGTACG", "PBM binding z-score": 3.69},
      {"sequence": "CCTACTGGGCCACTCAGAGGTCATTGATCATATG", "PBM binding z-score": 4.06},
      {"sequence": "TGTCAGAGTTCAAAGGTAACGTAAGTATCCACAC", "PBM binding z-score": 5.75},
      {"sequence": "CCTAGTTGGGCAGGAGGTCACACACCGGATATGA", "PBM binding z-score": 3.09},
      {"sequence": "CCGAGCAGGTTACGAGGGGGCATTCAGTGCGAAT", "PBM binding z-score": 5.27},
      {"sequence": "TCTAGCTGGTCAAAGGTCACACACTCGAAATGCG", "PBM binding z-score": 5.36},
      {"sequence": "AGTCAAAGTTCTTCTAGGTAACGTAAGATATGCT", "PBM binding z-score": 0.489},
      {"sequence": "ATATGTCGGTTAGGGTCATTCAGAAAGTAGGGAA", "PBM binding z-score": 4.56},
      {"sequence": "CGAACAAGGTCAAAGGACAGTGAAAGGCGACGTA", "PBM binding z-score": 3.93},
      {"sequence": "TCGAGTAGGTTACGGGTGCATTCAGGGATGAAGA", "PBM binding z-score": 3.53},
      {"sequence": "CTATGTAGGTTAAGGGGGTCATTCTGTTTGAAAG", "PBM binding z-score": 7.27},
      {"sequence": "CCGAGTAGGTTACGAGGCGGCATTCAGTGCGAAT", "PBM binding z-score": -0.141},
      {"sequence": "CGAAGTAGGTCAAAGGACAGTGAAAGGCGACGTA", "PBM binding z-score": 1.9},
      {"sequence": "ATCGAAAGGTCGAAAGTGAGTATACCCACCCGAA", "PBM binding z-score": 2.18},
      {"sequence": "ATCGAAATGTCGTGAGGTGAGTATACAGAAAGGC", "PBM binding z-score": -0.0568},
      {"sequence": "CAAACTAGGTCACAGAGGTTAAAGTCCGTGCGTA", "PBM binding z-score": 6.72},
      {"sequence": "CCGAGTAGGTTACGAGGGGGCCTTCAGTGCGAAT", "PBM binding z-score": 1.73},
      {"sequence": "TCGAGTAGGTTACGGGGGCATTCCGGGATGAAGA", "PBM binding z-score": 3.83},
      {"sequence": "AGAATGGGGTTATTAAGATCAGGGAATTGCGGTC", "PBM binding z-score": 4.05},
      {"sequence": "CCGACTGGGGCAAAGGTTACCATGCTCAGTACGA", "PBM binding z-score": 1.64},
      {"sequence": "CGTCCAAGGTCAGATAGGTCAGTGAATGCCGAGT", "PBM binding z-score": 4.9},
      {"sequence": "GCTGCTAGGTCAGGTTGGTCGGCTAACGGGTACG", "PBM binding z-score": 0.166},
      {"sequence": "CGTCAAAGTTCAAGTTAACGTAACAGAAAGCAGC", "PBM binding z-score": 4.32},
      {"sequence": "CGTCCAAGGTCAGTGAGGTCAGTGAATGCCGAGT", "PBM binding z-score": 7.42},
      {"sequence": "CGAACTAGGTCACCAGGACAGTCAAGAGGTTGGA", "PBM binding z-score": 2.18},
      {"sequence": "AGAATGAGGTTAAGATTAGGGAAACAGAATACAT", "PBM binding z-score": 1.36}
    ]}
  ]
}
